IL-2 act = activates IL-2 in a cell-based reporter assay; 360,000 compounds, 0.065% hits; activation, % (series mostly up to about 46 µM); AID 652025; IL-2 activation reporter assay, cell-based qHTS; stimulated with anti-CD3/CD4/CD28 beads; in transgenic mouse T cells; in the data active means activation above about 50%; inconclusive means mostly about 30% to 49%; further: 0% is about no effect
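Using fluorescent plate cytometry, EGFP and DsRed are detected in transgenic mouse T cells stimulated 18 h at 37 degrees C with antibody-coated beads after 60 min compound pretreatment.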
Nrf2 activator = activators of Nrf2 (ARE) signaling. AID 624171. AREc32 ARE-luciferase reporter (MCF7-derived line), luminescence, 24 h. 410,000 compounds, 0.31% hits. Potency, µM (top dose mostly 46.1 µM), without a hit: at the top dose activation, hits mostly activators; further: potency means the concentration at half of the fitted maximal effect; % of control where 0% means no effect; nearly all actives have a fitted effect of over 65% in size
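AREc32_Fluc, 1000 cells/well, OPTI-MEM + 5% FBS, o/n 37 deg C 5% CO2; 23 nL cpd by pin tool, 24 hr; Steady-Glo 30 min RT, luminescence.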
Nrf2 inh = Nrf2 pathway inhibition; A549 ARE-Fluc reporter, luciferase luminescence, 18-24 h; 360,000 compounds, 2.1% hits; AID 504444; Potency, µM (top dose mostly 46 µM), without a hit: top-dose activity change, negative = inhibition, hits mostly inhibitors; further: potency means the concentration at half of the fitted maximal effect; on the % scale 0 is the no-effect control and ±100 the full control effect; nearly all actives have a fitted effect of over 60% in size
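Nrf2 function is reported as luminescence of an ARE-controlled luciferase in A549 cells. Compounds were tested at several concentrations, and a CellTiter-Fluor read on the same wells flagged cytotoxicity.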
A549 tox-1 = kills or reduces viability of A549 cells in Nrf2 counter-screen; A549 ARE-Fluc cells, CellTiter-Fluor viability, 18-24 h; Potency, µM (top dose mostly 46 µM), for inactives: at the highest dose activity change, negative = cytotoxicity, usual class: inhibitors; 390,000 compounds, 0.16% hits; further: potency means the concentration at half of the fitted maximal effect; on the % scale 0 is the no-effect control and ±100 the full control effect
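Cytotoxicity counterscreen: CellTiter-Fluor fluorescence was measured in A549 ARE_Fluc cells after 18-24 h of compound exposure in a concentration series. The subsequent BugLite luminescent read reports ARE-luciferase activity.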
FLuc enzyme inh = counter-screen for Nrf2 inhibitors: firefly luciferase enzyme inhibition | shares compounds with Nrf2 inh | purified firefly luciferase, luminescence inhibition | Potency, µM (series often up to 57.5 µM), for inactives: at the highest dose activity change, negative = inhibition, hits mostly inhibitors | 1,400 compounds, 4% hits | AID 720522; further: potency means the concentration at half of the fitted maximal effect; on the % scale 0 is the no-effect control and ±100 the full control effect; nearly all actives have a fitted effect of over 65% in size
Target sequence (P08659 whole entry, looked up): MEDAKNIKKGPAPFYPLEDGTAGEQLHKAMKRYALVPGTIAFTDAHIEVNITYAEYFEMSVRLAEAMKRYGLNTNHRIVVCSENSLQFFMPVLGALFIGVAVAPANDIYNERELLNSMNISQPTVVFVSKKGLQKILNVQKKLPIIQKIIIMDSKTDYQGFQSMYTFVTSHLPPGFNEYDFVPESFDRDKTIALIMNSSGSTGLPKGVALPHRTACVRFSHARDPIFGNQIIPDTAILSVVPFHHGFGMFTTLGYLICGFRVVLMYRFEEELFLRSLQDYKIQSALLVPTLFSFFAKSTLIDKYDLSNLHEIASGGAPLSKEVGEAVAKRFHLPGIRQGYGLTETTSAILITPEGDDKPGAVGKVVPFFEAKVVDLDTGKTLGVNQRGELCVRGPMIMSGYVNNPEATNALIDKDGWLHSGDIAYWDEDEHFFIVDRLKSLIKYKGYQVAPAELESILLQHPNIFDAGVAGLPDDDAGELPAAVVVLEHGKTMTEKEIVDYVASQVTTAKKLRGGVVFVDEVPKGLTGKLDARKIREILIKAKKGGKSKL
A549 tox-2 = A549 cytotoxicity, Nrf2 inhibitor counterscreen; shares compounds with Nrf2 inh; A549 ARE-Fluc cells, cytotoxicity counterscreen; Potency, µM (doses to about 46.1 µM), inactives show at the top dose activity change, negative = cytotoxicity, hits mostly inhibitors; 1,400 compounds, 2% hits; AID 720523;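 further: potency means the concentration at half of the fitted maximal effect; cells exposed to compounds for 18 to 24 hours; on the % scale 0 is the no-effect control and ±100 the full control effect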
ARE-Fluc inh = confirmation of Nrf2 inhibitors in A549 ARE reporter cells; shares compounds with Nrf2 inh; A549 ARE-firefly luciferase reporter, luminescence; Potency, µM (highest dose often 46.1 µM), for inactives: top-dose activity change, negative = inhibition, actives largely listed as inhibitors; 1,400 compounds, 74% hits; AID 720524; further: potency means the concentration at half of the fitted maximal effect; on the % scale 0 is the no-effect control and ±100 the full control effect; nearly all actives have a fitted effect of over 65% in size
* marks the source's active call; other numbers are inactive results; u = inconclusive; x = not tested or not shown. Most compounds without a hit are left out; they make up all but 2.3% or so of the library. Unless noted, the call rests on the fitted dose curve; in most records, active means well fitted curve in the direction sought with a large enough effect; inconclusive means small, poorly fitted or top-dose-only effect, or another doubt; inactive means no such curve, though single readings can be large; an effect the other way counts as inactive or inconclusive.

SMILES	IL-2 act	Nrf2 activator	Nrf2 inh	A549 tox-1	FLuc enzyme inh	A549 tox-2	ARE-Fluc inh
C[n+]1c2cc(N)ccc2cc2ccc(N)cc21	1	-2%	1.5µM*	u	-13%	86%	1.6µM*
CCCc1cc(N2CCN(c3cccc(C)c3C)CC2)n2cnnc2n1	x	1%	u	-1%	x	x	x
O=C(CCCCCCCCCCC(=O)NCc1cccnc1)NCc1cccnc1	2	0%	u	-1%	4%	-6%	u
C[C@H]1O[C@@H](O[C@H]2[C@@H](O)C[C@@H](O[C@H]3[C@@H](O)C[C@H](O[C@H]4CC[C@@]5(C)[C@H](CC[C@@H]6[C@@H]5CC[C@]5(C)[C@@H](C7=CC(=O)OC7)CC[C@]65O)C4)O[C@@H]3C)O[C@@H]2C)C[C@H](O)[C@@H]1O	x	x	x	x	1%	u	0.021µM*
CCC(=O)N1N=C(c2c(O)n(C)c(=O)n(C)c2=O)CC1c1ccccc1 (configuration not stated)	0	0%	u	-11%	x	x	x
COc1ccc(CC2C(=O)NC(C)C(=O)N(C)C3C(=O)N(C)C(Cc4ccc(O)c(c4)Oc4ccc(cc4)C3O)C(=O)NC(C)C(=O)NC(C)C(=O)N2C)cc1 (configuration not stated)	-6	-2%	1.3µM*	u	3%	u	0.41µM*
CCCCCCn1c(=O)c(C(=O)Nc2ncccc2C)c(O)c2ccccc21	-1	3%	8.2µM*	-23%	0%	-14%	u
COC(=O)C1=C(c2ccc(F)cc2OCc2ccccc2)C[C@@H]2CC[C@H]1N2C(=O)N1CCCCC1	-1	-1%	u	-29%	x	x	x
CC1Oc2cc3c(-c4c(O)cc(O)c5c(O)c6c(cc45)OC(C)C(C)C6=O)c(O)cc(O)c3c(O)c2C(=O)C1C (configuration not stated)	-1	0%	4.6µM*	u	1%	-17%	9.2µM*
Fc1ccc(-c2nc3c(-c4ccc(F)cc4)cnn3cc2CCN2CCOCC2)cc1	0	4%	u	0%	x	x	x
CC1OC(O[C@H]2C[C@@H](O)[C@]3(CO)[C@H]4[C@H](O)C[C@]5(C)[C@@H](C6=CC(=O)OC6)CC[C@]5(O)[C@@H]4CC[C@]3(O)C2)C(O)C(O)C1O (some centres not stated)	x	x	x	x	4%	u	0.037µM*
C#C[C@@]1(O)CCC2C3CCC4=C/C(=N/OCC(=O)NC(C(=O)O)C(C)O)CC[C@]4(C)C3CC[C@@]21C (some centres not stated)	-3	0%	-7%	0%	x	x	x
CCCCCCCn1c(=O)c(C(=O)Nc2cnccn2)c(O)c2ccccc21	-2	8%	4.1µM*	u	1%	u	x
C[C@]12CC[C@H](O)C[C@H]1CC[C@@H]1[C@@H]2CC[C@]2(C)[C@@H](C3=CC(=O)OC3)CC[C@]12O	0	-2%	0.26µM*	u	3%	u	0.21µM*
Nc1c(C(=O)Nc2ccc(OC(F)(F)F)cc2)sc2nc3c(cc12)N1CCC3CC1	x	1%	6.5µM*	-13%	-2%	-15%	x
C[C@]12CC[C@H](O)C[C@H]1CC[C@@H]1[C@@H]2C[C@@H](O)[C@]2(C)[C@@H](C3=CC(=O)OC3)CC[C@]12O	0	-3%	0.46µM*	u	0%	u	0.46µM*
O=P(O)(O)c1ccccc1OCCOCCOCCOCCOc1ccccc1P(=O)(O)O	0	3%	u	3%	x	x	x
CCOc1cc2c(cc1OCC)-n1cccc1C(c1ccc(F)cc1)NC2 (configuration not stated)	-1	3%	-15%	4%	x	x	x
O=C(Nc1ccc(Cl)c(C(F)(F)F)c1)c1ccc2c(c1)CCN2S(=O)(=O)c1ccccc1	x	-1%	u	-19%	x	x	x
CC12CCC(O)CC1CCC1C2CCC2(C)C(C3=CC(=O)OC3)CCC12O (configuration not stated)	0	-1%	0.41µM*	u	1%	u	0.26µM*
COc1cc([N+](=O)[O-])c2ncccc2c1[N+](=O)[O-]	0	-1%	x	x	x	x	x
CCCCCn1c(=O)c(C(=O)Nc2cnccn2)c(O)c2ccccc21	-1	3%	4.6µM*	u	1%	u	5.8µM*
CC12CC[C@H]3[C@@H](CCC4(O)C[C@H](O)CCC34/C=N/NC(=O)c3ccccc3[N+](=O)[O-])C1(O)CCC2C1=CC(=O)OC1 (some centres not stated)	0	0%	4.6µM*	u	0%	u	7.3µM*
CC12CCC(O)CC1CCC1C2CCC2(C)C(C3=CC(=O)OC3)C(O)CC12O (configuration not stated)	-4	-1%	1.8µM*	u	1%	u	x
S=P(c1ccccc1)(c1ccccc1)c1c[nH]c2ccccc12	x	x	-5%	6%	x	x	x
SMILES	IL-2 act	Nrf2 activator	Nrf2 inh	A549 tox-1	FLuc enzyme inh	A549 tox-2	ARE-Fluc inh
COc1cc([C@@H]2c3cc4c(cc3[C@@H](O)C3COC(=O)C32)OCO4)cc(OC)c1O (some centres not stated)	x	x	u	-10%	x	x	x
Cc1cc(S(=O)(=O)NC(C)C)ccc1OCC(=O)N1CCN(Cc2ccc3c(c2)OCO3)CC1	-2	3%	9.2µM*	-29%	-2%	-3%	-24%
S=c1[nH]nc(-c2ccn[nH]2)n1-c1ccccc1Cl	0	2%	u	12%	x	x	x
CCOC(=O)N1CCN(C(=O)Cn2ncc3c4ccccc4n(Cc4ccc(F)cc4)c3c2=O)CC1	x	0%	u	-17%	x	x	x
CN(C)c1nc(OCc2ccccc2)c2ncc(=O)[nH]c2n1	2	0%	u	-21%	x	x	x
O=C(NN1C(=O)C2C3C=CC(C4CC34)C2C1=O)c1ccc(Br)cc1 (configuration not stated)	-1	2%	u	-1%	x	x	x
